Assay results as given in PubChem BioAssay (EPA / NIEHS).
Inconclusive results are not listed. Calls of active or inactive are those of the source. How the source made its calls: active means hit-call score of the fitted dose curve at least 0.9, where 1 is the maximum; inconclusive means response in the unintended direction; inactive means score below 0.9.

What follows are compounds tested against Nuclear receptor subfamily 1 group I member 2 (Homo sapiens) (UniProt O75469) (assay: ATG_PXR_TRANS: Attagene TRANS-FACTORIAL HepG2 Assay for human Pregnane X Receptor (PXR) (AID 2283008)).
Nuclear receptor subfamily 1 group I member 2 (Homo sapiens), sequence (O75469 whole entry, looked up): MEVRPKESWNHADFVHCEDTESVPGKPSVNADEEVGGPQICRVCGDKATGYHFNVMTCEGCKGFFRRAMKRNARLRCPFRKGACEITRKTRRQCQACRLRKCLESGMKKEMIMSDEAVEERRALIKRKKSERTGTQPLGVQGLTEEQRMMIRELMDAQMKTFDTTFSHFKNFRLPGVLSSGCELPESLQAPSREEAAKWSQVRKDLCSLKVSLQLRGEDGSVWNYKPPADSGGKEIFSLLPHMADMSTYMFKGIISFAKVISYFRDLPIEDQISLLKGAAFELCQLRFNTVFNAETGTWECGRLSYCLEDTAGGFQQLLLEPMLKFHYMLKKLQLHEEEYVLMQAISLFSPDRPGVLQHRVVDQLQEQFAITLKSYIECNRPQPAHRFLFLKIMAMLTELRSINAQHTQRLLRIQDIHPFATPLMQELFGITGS
Method: ATG_TRANS is a cell-based, multiplexed-readout assay that uses HepG2, a human liver cell line, with measurements taken at 24 hours after chemical dosing in a 24-well plate.ATG_PXR_TRANS is one of 30 assay component(s) measured or calculated from the ATG_TRANS assay. It is designed to make measurements of mRNA induction, a form of inducible reporter, as detected with fluorescence intensity signals by Reverse transcription polymerase chain reaction (RT-PCR) and Capillary electrophoresis technology.Data from the assay component ATG_PXR_TRANS was analyzed into 1 assay endpoint. This assay endpoint, ATG_PXR_TRANS, was analyzed in the positive analysis fitting direction relative to DMSO as the negative control and baseline of activity. Using a type of inducible reporter, measures of mRNA for gain-of-signal activity can be used to understand the reporter gene at the transcription factor-level as they relate to the gene NR1I2. Furthermore, this assay endpoint can be referred to as a primary readout, because this assay has produced multiple assay endpoints where this one serves a reporter gene function. To generalize the intended target to other relatable targets, this assay endpoint is annotated to the nuclear receptor intended target family, where the subfamily is non-steroidal.
Human liver HepG2 cells are transiently transfected with multiple reporter transcription units (MRTUs) in 6-well plates using FuGene 6 reagent (Roche; 3 ml FuGene/1 mg DNA). The MRTU constructs are regulated by a cis-regulating element (promoter). […] A major difference between the CIS and TRANS system is that in CIS activities of endogenous TFs are measured, whereas the TRANS assay evaluates changes in activities of exogenous, chimeric NR-Gal4 proteins. […] At the end of 24 hour incubation, total RNA was isolated using TriZol reagent (Invitrogen). The isolated RNA is then reverse-transcribed using oligo(dT) primer and Mo-MLV reverse transcriptase (Invitrogen) with DNAse I (Ambion) treatment for 30 min. The one-tenth of the produced cDNA was amplified by PCR using Taq DNA polymerase (Invitrogen) and two reporter sequence-specific primers. The PCR products were fluorescently labeled by primer extension with 6-arboxyfluorescein (6-FAM) 5'-labeled reporter sequence-specific primer (2 min at 95 C, 20 s at 68 C and 10 min at 72 C) and these products were digested with 5U of HpaI (New England Biolabs) for 2h at 37 C. The fragments were purified using Qiaquick PCR columns (Qiagen), analyzed on an ABI 3130xL genetic analyzer (Applied Biosystems) with peak positions identified by using a set of X-rhodamine (ROX)-labeled MapMarker1000 molecular weight standards (BioVentures). The raw capillary electrophoresis data was processed using Attagraph software (Attagene).

outcome, inactive:
CC(C#N)(CCC(=O)O)N=NC(C)(C#N)CCC(=O)O (stereo not given), Nc1cccc(S(=O)(=O)c2cccc(N)c2)c1, CCC/C=C/C=O, Cc1ccc2ccccc2n1, O=S(=O)(O)c1ccc(O)c2ncccc12, O=C(O)CCCCCCCCCCC(=O)O, CCO[Si](CCCS)(OCC)OCC, CC(C)(C)NC(N)=O, CCCc1ccccc1O, OCc1cccnc1, C=CC(=O)NCOCC(C)C, c1ccc2[nH]ccc2c1, CC(=O)C(=O)O, CCCCc1ccc(N)cc1, CC(C)c1ccc(C(C)C)cc1, CC(C)[C@@H]1CC[C@@H](C)CC1=O, CC(=O)O[C@]1(C(C)=O)CC[C@H]2[C@@H]3C[C@H](C)C4=CC(=O)CC[C@]4(C)[C@H]3CC[C@@]21C, NCCNCCN, Sc1nc(S)nc(S)n1, CC(C)=CCC[C@H](C)CC=O, Cc1ccc(C(=O)O)o1, CN(C)CCCN, Cc1ccc(C(=O)c2cc(O)c(O)c([N+](=O)[O-])c2)cc1, CCCCCC(CO)CCC (stereo not given), CC1(CO)CN(c2ccccc2)NC1=O (stereo not given), CC(C)(Oc1ccc(CCNC(=O)c2ccc(Cl)cc2)cc1)C(=O)O, CCCCC/C=C/C=C/C=O, CC(C)(N)CO, CC(C)(C)c1n[nH]c(=S)n(N)c1=O, CNC(=O)Oc1ccc2c(c1)[C@]1(C)CCN(C)[C@@H]1N2C, CCOC(=O)c1ccccc1OC, Nc1cc(Cl)c(O)c(Cl)c1

AC50, active:
C=C(C)C(=O)O[C@H]1C[C@@H]2CC[C@@]1(C)C2(C)C 31.6 µM, CC[C@]12CCCN3CCc4c(n(c5ccccc45)[C@@](O)(C(=O)OC)C1)[C@@H]32 2.99 µM, C=C(C)C(=O)Nc1ccc(Cl)c(Cl)c1 7.08 µM, Clc1nc(C(Cl)(Cl)Cl)c(Cl)c(Cl)c1Cl 21.2 µM, CC1=CCC2C(C1)C2(C)C (stereo not given) 10.7 µM, CCCCOCCOCCSC#N 3.36 µM, O=CCCc1ccccc1 28.4 µM, CC(=O)C=CC1=C(C)CCCC1(C)C 1.02 µM
